PubChem BioAssay AID1347071 (National Center for Advancing Translational Sciences (NCATS), 2019)
In all, about 410,000 compounds went through this assay and about 260 (0.063%) were called active. About 2% were inconclusive and are not listed. Many of the other results were omitted from the sample, so actives are more common in it than they were. Values without a mark were called inactive. Calls follow the shape of the dose curve; as a rule, active = well fitted activation curve with a large enough effect; inconclusive = small, poorly fitted or top-dose-only effect; inactive = no such curve, though single readings can be large or run the other way.

Test: qHTS for compounds that reverse cellular toxicity of Amyloid beta (A-beta) peptide in yeast: Primary Screen; also: nearly all actives have a fitted effect of over 55% in size
Conditions: yeast expressing A-beta42, growth rescue, OD600, 48 h; series mostly up to 46.1 µM; growth rescue: at the top concentration
Text: The A-beta peptide is produced by the processing of the amyloid precursor protein (APP) by two proteases, beta and gamma secretases. […] A-beta42 is regarded as the most amyloidogenic form due to its hydrophobicity; however, precisely how A-beta42 induces neurotoxicity is unclear. To understand further this biology and its potential therapeutic implications for human neurodegenerative disease, a quantitative high-throughput screen for compounds that reverse the cellular toxicity of the A-beta peptide was developed. A yeast based screen was used because it recapitulates the salient feature of protein mis-folding disorder accurately. This cell-based phenotypic screen provides a significant, unbiased advantage by letting the compounds and models inform us which proteins or pathways are most relevant. The ideal chemical candidates would therefore have activity in both our primary yeast and secondary neuronal toxicity assays, as well as in mouse models. They will be valuable tools for dissecting diverse protein homeostasis pathologies and could potentially become the focus for future pre-clinical development. For this luminescence assay, inhibition of A-beta rescues the toxic effect in the yeast cell, resulting in increase of signals and the desired phenotype of "Activator". This screen is run against the Molecular Libraries Small Molecule Repository (MLSMR) and the NCGC Sytravon Library Collection.
NIH Chemical Genomics Center [NCGC]
NIH Molecular Libraries Probe Centers Network [MLPCN]
Assay Submitter (PI): Susan Lindquist, Whitehead Institute, Massachusetts Institute of Technology
[1] Vassar R,et al (1999). Beta-secretase cleavage of Alzheimer's amyloid precursor protein by the transmembrane aspartic protease BACE. Science. 286: 735-741.
[2] Yan R, et al (1999). Membrane-anchored aspartyl protease with Alzheimer's disease beta-secretase activity. Nature. 402: 533-536.
Two and a half microliter / well of yeast growth medium were dispensed in a 1536 assay plate. Compounds were pinned using the Kalypsys robotic system followed by addition of 2.5 uL / well yeast solution. The assay plates were incubated at 30 C. After 48 hr, the absorbance signal at 600 nm was obtained using the PerkinElmer ViewLux plate reader to assess yeast growth. The data was normalized to the positive control of an equimolar mixture of ferric chloride (FeCl3) and clioquinol and to the negative control DMSO.
Potency is read from the fitted curve at half-maximal effect.

Point of comparison: CCc1ccc(NC(=O)CN2C(=O)C(c3ccccc3)=NC23CCCCCC3)cc1, “growth rescue” value -33.6%. Against it:
- Cc1cccc(NC(=O)C2CCCN2S(=O)(=O)c2cccc3nsnc23)c1C (stereo not given) — higher, -2.47%
- COc1ccc(OCCCn2c(C)nc3cc(C)c(C)cc32)cc1 — higher, -4.77%
- Cc1c(-c2nc(-c3ccc4c(c3)OCO4)no2)nnn1-c1ccc(Br)cc1F — higher, -2.02%
- O=C(CCn1ccc2cc(S(=O)(=O)N3CCCC3)ccc21)NCc1cccc(Cl)c1 — higher, 2.11%
- O=C(CSc1oc(-c2ccccc2)nc1S(=O)(=O)c1ccc(Br)cc1)NC1CCCCC1 — higher, 5.91%
- CC(C)CCNC(=O)CSc1nc2ccccc2nc1Cc1ccc(Cl)cc1 — higher, 9.91%
- COc1cc(C(=O)Nc2ccc(-n3c(C)nc4ccccc4c3=O)cc2)cc(OC)c1OC — higher, -7.82%
- CCOc1ccccc1C(=O)Nc1ccc(S(=O)(=O)N2CCCCC2c2cccnc2)cc1 (stereo not given) — higher, -13.3%
- Cn1c(=O)c2c(nc(Oc3ccc(C#N)cc3)n2Cc2ccc(Cl)cc2Cl)n(C)c1=O — higher, -7.43%
- CCN(c1ncnc2c1cnn2-c1ccc(C)cc1)C1CCCCC1 — higher, -13.3%
- Cc1ccc(NC(=O)c2nc(S(=O)(=O)Cc3cccc(C)c3)ncc2Cl)cc1 — higher, -33.4%
- Cc1nnc(N2CCCC(C(=O)NCCN(C)C)C2)c2nn(-c3ccccc3)c(C)c12 (stereo not given) — higher, -0.421%
- COc1ccc(C2=NC(c3ccncc3)=Nc3ccc(Br)cc3N2)cc1 — higher, -13.2%
- COc1ccc(OC)c(-n2nnc3c(sc4nc(C)c(Br)c(C)c43)c2=O)c1 — higher, -12.2%
- CCS(=O)(=O)N1CCC(n2c(C)nc3cccnc32)CC1 — higher, -4.75%
- COc1cc(OC)c(NC(=O)N2CC3CCCN3c3ccccc32)cc1Cl (stereo not given) — higher, -9.37%
- CCOc1ccc(CNC(=O)c2ccc(CS(=O)c3ccccc3)o2)cc1 (stereo not given) — higher, -8.75%
- CCCCn1c(=N)c(S(=O)(=O)c2ccccc2)cc2c(=O)n3cccc(C)c3nc21 — higher, 0.43%
- Fc1ccc(Nc2nc(SCc3ccccc3Cl)nc3ccccc23)cc1 — lower, -45.3%
- COc1ccccc1N1CCN(C(=O)C2CCN(S(=O)(=O)c3c(C)noc3/C=C/c3ccc(C)cc3)CC2)CC1 — higher, -1.97%
- Cc1ccc2oc3c(c(=O)c2c1)C(c1ccc(O)cc1)N(Cc1ccc2c(c1)OCO2)C3=O (stereo not given) — higher, 5.68%
- COc1ccc(-c2cc(NCc3ccc(F)cc3)n3cnnc3n2)cc1 — higher, -4.36%
- CCCCN(C)S(=O)(=O)c1ccc(C(=O)Nc2sc3c(c2C(N)=O)CC(C)(C)NC3(C)C)cc1 — higher, -10.9%
- Cc1ccc(N(CC(=O)NCc2ccc(Cl)cc2)S(=O)(=O)N(C)C)cc1 — higher, 13%
- Cc1cc2nn(-c3ccc(Cl)cc3)nc2cc1NC(=O)C(C)C — higher, -14.3%
- Cc1ccc(C(=O)CSc2nc(-c3ccccc3)nc3c2CCCC3)c(C)c1 — higher, -11.5%
- O=C(NC1CC(=O)N(c2ccccc2)C1)c1ccco1 (stereo not given) — higher, 11.5%
- COCCNC(=O)CSc1nc(-c2ccccc2)[nH]c1-c1ccc(C)cc1 — higher, -13.5%
- COc1ccccc1CNC(=O)C(Cc1ccccc1)NS(=O)(=O)c1ccc2c(c1)oc(=O)n2C (stereo not given) — higher, 0.772%
- CCCCNC(=O)C1CCCN(c2nnc(C)c3c(C)n(-c4ccc(Cl)cc4)nc23)C1 (stereo not given) — higher, -17.8%
- CCOC(=O)c1c(NC(=O)CSc2cn(CCNC(=O)c3cccc(C(F)(F)F)c3)c3ccccc23)sc2c1CCC2 — higher, -8.29%
- Cn1c(=O)c2c(ncn2CC(=O)Nc2cccc(C(F)(F)F)c2)n(C)c1=O — higher, -3.94%
- CCN(CCCNC(=O)c1ccc(Sc2ccc(C)cc2)c(NC(C)=O)c1)c1cccc(C)c1 — higher, -1.54%
- C#CCOc1ccc(C2CC(=O)Nc3c2c(C)nn3-c2nc(C)cc(C)n2)cc1 (stereo not given) — higher, 2.23%
- COc1cccc(NC(=O)CSC2=Nc3ccccc3C3=NC(CC(=O)NC4CCCCC4)C(=O)N23)c1 (stereo not given) — higher, -14.8%
- O=C(CNS(=O)(=O)c1cccs1)N1CCN(c2ccccc2Cl)CC1 — higher, 5.4%
- Cc1nnc(N2CCC(C(=O)Nc3ccc(F)cc3)CC2)c2nn(-c3ccc(Cl)cc3)c(C)c12 — higher, 5.45%
- COc1ccc(-c2onc(C)c2C)cc1S(=O)(=O)NCc1cccs1 — higher, -11.1%
- COc1cc(OC)cc(-c2nc3nc(C)c(CCC(=O)Nc4ccc(C)cc4)c(C)n3n2)c1 — higher, -8.3%
- CCOCCc1nn2c(=O)cc(COC(=O)CNC(=O)c3ccc(C(C)(C)C)cc3)nc2s1 — higher, -7.06%
- Cc1ccccc1-n1c(=O)c2ccccc2n(Cc2ccc(F)cc2)c1=O — higher, 8.53%
- CCOC(=O)c1cnc2c(C)cc(Cl)cc2c1NCCc1ccc(OC)c(OC)c1 — higher, -7.55%
- CCOc1ccccc1NC(=O)Cn1c(=O)n(Cc2ccccc2)c(=O)c2c(C)c(C(=O)N(C)C)sc21 — higher, 8.18%
- COc1ccc(C2C(=O)N(C3CCCCC3)CC(=O)N2Cc2ccccc2Cl)cc1OC (stereo not given) — higher, -19.9%
- Cc1cccc(OCCSc2nc3ccccc3n2CC(=O)N2CCCCC2)c1C — higher, -18.2%
- Cc1ccc(C(=O)N2CCc3cc(CNC(=O)c4ccc(Br)cc4)ccc32)cc1 — higher, -7.59%
- Cc1cccc(N(C)C(=O)CS(=O)(=O)c2cccc3nsnc23)c1 — higher, -5.59%
- COc1ccccc1OCCC(=O)OCC(=O)NC(=O)NC(C)(C)C — higher, 6.23%
- Cc1ccc(Cl)cc1NC(=O)COC(=O)CC(C)(C)C — higher, 7.7%
- Cc1ccc([C@H]2N[C@]3(CCCN(Cc4ccccc4)C3=O)[C@H]3C(=O)N(Cc4ccccc4)C(=O)[C@@H]23)cc1 — higher, -6.57%
- CCN1C(=O)[C@H]2[C@@H](c3ccc(C(F)(F)F)cc3)N[C@]3(CCCN(Cc4ccc(Br)cc4)C3=O)[C@H]2C1=O — higher, 27.1%
- COc1ccc(CCNC(=O)Cn2c(=O)n(-c3ccccc3)c(=O)c3c(C)c(C)sc32)cc1OC — higher, -4.29%
- COc1ccccc1OCC(=O)Nc1nnc2n1CCS2 — higher, -8.79%
- CCOc1ccc(CNC(=O)C2CCN(c3nnc(-n4cccc4CNc4ccc(C)cc4)s3)CC2)cc1OC — higher, -2.64%
- COc1cccc(CNC(=O)Cn2ncn3c(cc4ccccc43)c2=O)c1 — higher, -12.9%
- COCCNc1ncnc2c1c(-c1ccccc1)cn2-c1ccc(C)c(Cl)c1 — higher, -0.39%
- CCOc1ccc(-c2cc3nc(C4CCN(C(=O)OC(C)(C)C)CC4)c(C(=O)Nc4cccc(CC)c4)cn3n2)cc1 — higher, -2.51%
- O=c1cc(COc2cccc(C(F)(F)F)c2)nc2sc3c(n12)CCCC3 — higher, 2.31%
- CCCNC(=S)N1CCC(NC(=O)c2ccc(OC)cc2)CC1 — higher, -10.6%
- COc1ccc(S(=O)(=O)N2CCN(C(=O)NC3CCCCC3)CC2)cc1 — higher, -11%
- CCOc1ccc(NC(=O)CCC(=O)N2CC(C)Oc3ccc(C)cc32)cc1 (stereo not given) — higher, 7.46%
- CCn1c(CN2CCC(C)CC2)nc2cc(NC(=O)c3ccccc3[N+](=O)[O-])ccc21 — higher, 0.862%
- CCc1cccc(NC(=O)Cn2nc(CC)n3c(cc4cc(C)ccc43)c2=O)c1 — higher, 2.28%
- CC1=C(c2ccc(C)cc2)S(=O)(=O)NC1=NCCCN1CCN(c2cc(C)ccc2C)CC1 — higher, 7.63%
- COc1cccc(-c2cc(C(=O)Nc3ccc(C)cc3)[nH]n2)c1 — higher, -6.21%
- Cc1ccc(N2CCN(C(=O)CCc3c(C)nc4c(c3C)c(=O)n(C)c(=O)n4C)CC2)c(C)c1 — higher, -7.12%
- CCOC(=O)c1c(NC(=O)/C(C#N)=C/c2ccccc2)sc2c1CCC2 — higher, -4.42%
- COc1ccccc1CN1CCC(CNC(=O)c2cnn(-c3ccccc3Cl)c2C2CCN(C(=O)OC(C)(C)C)CC2)CC1 — higher, 12.1%
- CCn1c(CNC(=O)C23CC4CC(CC(C4)C2)C3)nnc1SCC(=O)Nc1ccc(OC)cc1 — higher, -8.21%
- COc1ccc(-c2nn(CC(=O)NC3CCCC3)c3c2cnc2ccc(F)cc23)cc1 — higher, -2.71%
- Cc1nn(C(C)C(=O)Nc2ccc(C(C)C)cc2)c(=O)c2c1sc1ccccc12 (stereo not given) — higher, 17.1%
- COc1cc(OC)c(NC(=O)c2nc(-c3ccncc3)no2)cc1Cl — higher, -15.5%
- COc1ccc(CCN2C(=O)c3oc4cc(C)cc(C)c4c(=O)c3C2c2ccccc2F)cc1OC (stereo not given) — higher, -7.53%
- CCOC(=O)c1cc2c(=O)n3ccccc3nc2n(CCCOC)c1=NC(=O)C(C)Oc1ccccc1 (stereo not given) — higher, -6.19%
- COc1cc(C(=O)Nc2ccc(OCc3cc(=O)n4cc(C)sc4n3)cc2)cc(OC)c1OC — higher, -12.8%
- COc1ccc(CN2CCc3nc(Nc4ccccc4)ncc3C2)c(OC)c1OC — higher, 4.24%
- Cc1cccc(Cn2c(CN3CCC(C(=O)NCc4ccccc4Cl)CC3)cc3ccccc32)c1 — higher, 10.4%
- CCOC(=O)N1CCc2c(sc3c2c(=O)n(Cc2ccccc2)c(=O)n3CC(=O)Nc2cccc(C)c2)C1 — higher, 1.66%
- O=C(Nc1cc(Cl)cc(Cl)c1)c1ccc2c(c1)N(Cc1cccc(Cl)c1)C(=O)c1ccccc1S2=O (stereo not given) — higher, -1.8%
- CCc1ccc(NC(=O)c2nn(-c3ccc(C)cc3)c(=O)n(C)c2=O)cc1 — higher, -10.6%
- CCN1C(=O)c2ccccc2S(=O)c2ccc(C(=O)NCc3ccc(F)cc3)cc21 (stereo not given) — higher, 16.3%
- CCn1cc(C(=O)N2CCN(c3cc(C)ccc3C)CC2)c(=O)c2cc(S(=O)(=O)N(C)C3CCCCC3)ccc21 — higher, 4.49%
- CNS(=O)(=O)c1ccc2c(c1)[nH]c(=S)n2C — higher, 1.96%
- CCCn1c(=S)[nH]c2ccc(C(F)(F)F)cc21 — higher, 31.8%
- Cn1c(=O)c2c(-c3ccccc3Br)n(Cc3ccccc3)cc2n(C)c1=O — higher, -12.3%
- COc1ccc(N2CCN(C(=O)CSCc3nc(-c4ccccc4Cl)oc3C)CC2)cc1 — higher, -16.8%
- Cc1c(Cl)cccc1NC(=S)N(Cc1ccccc1)Cc1cccnc1 — higher, 10.9%
- Cc1cccc(C)c1NC(=S)N(Cc1cccnc1)Cc1ccccc1Cl — higher, 17.9%

For CSc1nsc(SC)c1NC(=O)OC1CCCCC1, the Potency was 4.47 µM (active).
With CC(C)(C)NC(=O)NC(=O)COC(=O)Cc1ccc(Cl)cc1Cl the Potency was 11.2 µM (active).
For O=C1[C@H]2[C@@H](c3ccc(C(F)(F)F)cc3)N[C@]3(CCCN(Cc4ccc(Cl)cc4)C3=O)[C@H]2C(=O)N1Cc1ccccc1, the Potency was 8.91 µM (active).
In the case of COc1ccc(C(=O)NC(=S)NC2CCCCC2)cc1, the Potency is reported as 12.6 µM (active).
With CC(C)n1c(=S)[nH]c2cc(C(F)(F)F)ccc21 the Potency was 12.6 µM (active).
For Cc1ccc(CN(Cc2cccnc2)C(=S)Nc2cccc(Cl)c2C)cc1, the Potency was 11.2 µM (active).
